From PubChem BioAssay
Activity calls are given as the source filed them. Unless noted, how the calls were made is not given here.

Assays:
[1] = A549 cell viability effects, profiling panel, calcein-AM fluorescence, 48 h, basal (AID 1162); conditions: higher = more signal; further: test concentration not given here
[2] = adipocyte viability effects, profiling panel, cell-based, 3T3-L1 adipocytes, calcein-AM fluorescence, 48 h, basal (AID 1163); conditions: 3T3-L1 adipocytes viability, higher = more signal; further: test concentration not given here
[3] = HepG2 cell viability effects, profiling panel, calcein-AM fluorescence, 48 h, basal (AID 1164); conditions: higher = more signal; further: test concentration not given here
[4] = MM1S cell viability effects, profiling panel, calcein-AM fluorescence, 48 h, basal (AID 1165); conditions: higher = more signal;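 further: viability of MM1S multiple myeloma cells under basal unstimulated conditions; test concentration not given here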
[5] = basal RPMI8226 viability, no added stimulus, profiling panel, cell-based, calcein-AM fluorescence, 48 h, PK04 Diversity Set (AID 1166); conditions: RPMI8226 myeloma viability, higher = more signal;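 further: cells grown under basal conditions without added stimulus; test concentration not given here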
[6] = basal HepG2 mitochondrial membrane potential changes, profiling panel, cell-based, JC-1 fluorescence, 24 h, 100 nL compound (AID 1167); conditions: higher = more signal; further: test concentration not given here
[7] = basal 3T3-L1 adipocyte mitochondrial potential changes, profiling panel, cell-based, JC-1 fluorescence, 3T3-L1 adipocytes, 24 h, 100 nL compound (AID 1168); conditions: JC-1 mitochondrial fluorescence, higher = more signal, called active from +8 up or from −8 down; further: test concentration not given here
[8] = basal RPMI8226 mitochondrial membrane potential changes, profiling panel, cell-based, JC-1 fluorescence, 24 h, 100 nL compound (AID 1169); conditions: RPMI8226 myeloma, JC-1 mitochondrial potential fluorescence, higher = more signal; further: test concentration not given here
[9] = basal MM1S mitochondrial membrane potential changes, profiling panel, cell-based, JC-1 fluorescence, 24 h, 100 nL compound (AID 1170); conditions: higher = more signal; further: test concentration not given here
[10] = A549 lung cancer cell viability effects, profiling panel, resazurin fluorescence, 24 h, PK04 Diversity Set (AID 1171); conditions: higher = more signal, called active from +8 up or from −8 down; further: test concentration not given here
[11] = HepG2 liver cancer cell viability effects, profiling panel, resazurin fluorescence, 24 h, PK04 Diversity Set (AID 1172); conditions: higher = more signal; further: test concentration not given here
[12] = basal S. cerevisiae growth modulation, no modifier, primary screen, OD600, strain BY4716, 24 h, basal condition (AID 1173); conditions: OD600, 24 h, higher = more signal, called active from +8 up or from −8 down
[13] = MM1S myeloma cell viability, profiling panel, resazurin fluorescence, basal, 24 h, PK04 Diversity Set (AID 1174); conditions: higher = more signal, called active from +8 up or from −8 down;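 further: MM1S multiple myeloma cell line; test concentration not given here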
[14] = target: Dihydroorotate dehydrogenase (quinone), mitochondrial (Plasmodium falciparum (isolate 3D7)) (UniProt Q08210); assay: PfDHODH enzyme inhibitors, primary screen, biochemical, C-terminal His tag, absorbance 600 nm (AID 1175); conditions: DCIP absorbance 600 nm, higher = more signal, called active from +8 up or from −8 down;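 further: recombinant parasite enzyme with a five histidine tag at its C terminus; test concentration not given here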
Chain of Dihydroorotate dehydrogenase (quinone), mitochondrial (Plasmodium falciparum (isolate 3D7)) (Q08210 whole entry, looked up): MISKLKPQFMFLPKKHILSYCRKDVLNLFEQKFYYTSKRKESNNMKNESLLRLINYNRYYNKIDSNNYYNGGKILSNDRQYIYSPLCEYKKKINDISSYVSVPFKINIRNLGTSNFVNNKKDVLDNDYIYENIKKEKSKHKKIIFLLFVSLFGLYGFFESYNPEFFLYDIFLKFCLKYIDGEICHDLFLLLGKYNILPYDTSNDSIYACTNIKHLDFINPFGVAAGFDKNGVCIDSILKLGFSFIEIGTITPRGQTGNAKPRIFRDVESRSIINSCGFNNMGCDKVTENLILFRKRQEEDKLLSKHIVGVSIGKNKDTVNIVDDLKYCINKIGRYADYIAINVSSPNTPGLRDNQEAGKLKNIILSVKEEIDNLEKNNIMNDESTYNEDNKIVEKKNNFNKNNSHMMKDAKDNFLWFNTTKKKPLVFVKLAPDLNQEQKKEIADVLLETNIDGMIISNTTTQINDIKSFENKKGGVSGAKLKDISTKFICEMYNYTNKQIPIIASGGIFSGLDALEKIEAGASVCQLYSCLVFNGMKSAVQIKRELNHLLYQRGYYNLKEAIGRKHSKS

[15] = P. aeruginosa biofilm formation inhibitors, primary screen, strain PAO1, LB-PBS medium, absorbance 600 nm (AID 1176); further: test concentration not given here; conditions: P. aeruginosa PAO1 growth/biofilm, A600, 12 h; higher = more signal
[16] = S. cerevisiae RM11-1a growth modifiers, primary screen, strain RM11-1a, OD600, basal, 24 h (AID 1177); conditions: OD600, 24 h, higher = more signal, called active from +8 up or from −8 down;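 further: cultures grown under basal conditions with no added stressor; test concentration not given here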
[17] = E. coli acrAB mutant growth effects, primary screen, E. coli filamentation inducers, strain DRC39, OD650, 24 h (AID 1178); conditions: higher = more signal, called active from +8 up or from −8 down;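 further: growth measured as culture turbidity by optical density at 650 nm; test concentration not given here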
[18] = E. coli acrAB mutant growth effects, primary screen, E. coli filamentation inducers, strain DRC39, OD650, 48 h (AID 1179);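 further: screen aims at cell division blockers that make cells filament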; conditions: E. coli DRC39 delta-acrAB growth, higher = more signal, called active from +8 up or from −8 down
[19] = RPMI8226 myeloma cell viability, profiling panel, resazurin fluorescence, basal, 24 h, PK04 Diversity Set (AID 1180); conditions: higher = more signal;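 further: RPMI8826 multiple myeloma cell line at 5000 cells per well; test concentration not given here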
[20] = target: E3 ubiquitin-protein ligase XIAP (Homo sapiens) (UniProt P98170); assay: XIAP binders, primary screen, biophysical, small-molecule microarray, fluorescence 635 nm (AID 1181); conditions: small-molecule microarray binding, higher = more signal;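 further: score merges 667 nm emission and signal to noise over triplicate slides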
Chain of E3 ubiquitin-protein ligase XIAP (Homo sapiens) (P98170 whole entry, looked up): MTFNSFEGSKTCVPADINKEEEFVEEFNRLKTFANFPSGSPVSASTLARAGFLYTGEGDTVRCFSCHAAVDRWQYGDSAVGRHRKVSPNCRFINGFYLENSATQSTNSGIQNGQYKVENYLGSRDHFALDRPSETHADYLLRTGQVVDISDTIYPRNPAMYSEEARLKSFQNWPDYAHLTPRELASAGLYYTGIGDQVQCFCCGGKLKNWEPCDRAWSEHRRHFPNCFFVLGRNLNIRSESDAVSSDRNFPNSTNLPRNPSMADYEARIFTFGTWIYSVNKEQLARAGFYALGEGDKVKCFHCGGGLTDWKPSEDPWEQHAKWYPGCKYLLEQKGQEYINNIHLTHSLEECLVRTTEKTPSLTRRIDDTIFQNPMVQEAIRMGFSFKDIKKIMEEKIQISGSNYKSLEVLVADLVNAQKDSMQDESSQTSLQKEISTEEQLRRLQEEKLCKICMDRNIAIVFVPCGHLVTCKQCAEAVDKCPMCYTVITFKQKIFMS

In the case of `CCCC=C(CCC)[C@@H](NS(=O)(=O)c1ccc(Cl)cc1)c1ccc(C(=O)OC)cc1`, the z-score [1] is reported as -1.18, the z-score [2] is reported as 0.391 and the z-score [3] is reported as -0.845. It also gave a z-score [4] of 0.48, a z-score [5] of -0.595 and a z-score [6] of -1.07. For the same molecule, the z-score [7] was -0.542 (inactive), the z-score [8] was -0.906 and the z-score [9] was -0.98. The z-score [10] was 0.475 (inactive), the z-score [11] was 1.16 and the z-score [12] was 0.295 (inactive). The z-score [13] was 0.349 (inactive), the composite z-score [14] was -0.336 (inactive) and the z-score [15] was -0.719 (inactive). The z-score [16] was -0.907 (inactive), the z-score [17] was 0.198 (inactive) and the z-score [18] was -1.16 (inactive). It also gave a z-score [19] of 0.0665 and a composite z-score [20] of -0.122.

Molecule `O=C1C2C=CC(C(O)COCc3ccccc3)N(Nc3ccc([N+](=O)[O-])cc3)C2C(=O)N1c1ccccc1` (stereo not given) has a z-score [1] of -0.26, a z-score [2] of 0.619 and a z-score [3] of -0.617. It also gave a z-score [4] of -0.105, a z-score [5] of -0.0326 and a z-score [6] of -1.26. For the same molecule, the z-score [7] was -1.67 (inactive), the z-score [8] was -0.25 and the z-score [9] was -1.01. The z-score [10] was 0.315 (inactive), the z-score [11] was 0.0505 and the z-score [12] was 0.858 (inactive). The z-score [13] was 0.391 (inactive), the composite z-score [14] was -0.262 (inactive) and the z-score [15] was 0.589 (inactive). The z-score [16] was 0.498 (inactive), the z-score [17] was 0.24 (inactive) and the z-score [18] was 0.613 (inactive). For the same molecule, the z-score [19] was 0.948 and the composite z-score [20] was 0.0604.

In the case of `COC(=O)[C@@]1(Cc2ccccc2)[C@H]2c3cc(C(=O)N4CCCC4)n(Cc4c(CO)[nH]cc(C)c4=O)c3C[C@H]2CN1C(=O)c1ccccc1`, the z-score [1] is reported as -1.45, the z-score [2] is reported as -0.412 and the z-score [3] is reported as -0.844. For the same molecule, the z-score [4] was -0.662, the z-score [5] was -2.04 and the z-score [6] was -0.401. For the same molecule, the z-score [7] was -0.276 (inactive), the z-score [8] was -0.797 and the z-score [9] was -0.444. For the same molecule, the z-score [10] was 0.739 (inactive), the z-score [11] was -0.789 and the z-score [12] was 1.01 (inactive). The z-score [13] was -0.74 (inactive), the composite z-score [14] was 0.255 (inactive) and the z-score [15] was 0.287 (inactive). For the same molecule, the z-score [16] was 0.624 (inactive), the z-score [17] was -0.384 (inactive) and the z-score [18] was 0.156 (inactive). It also gave a z-score [19] of -0.467 and a composite z-score [20] of 0.406.

In the case of `O=C1OCCC/C=C\[C@H]2OC34C=CCN(c5ccc6ccccc6c5)C(=O)[C@H]3N(CCCCCO)C(=O)[C@@H]4C12` (stereo not given in full), the z-score [1] is reported as 0.0648, the z-score [2] is reported as 0.456 and the z-score [3] is reported as 0.513. For the same molecule, the z-score [4] was 0.0795, the z-score [5] was -0.681 and the z-score [6] was 0.337. For the same molecule, the z-score [7] was -0.318 (inactive), the z-score [8] was 0.873 and the z-score [9] was -0.505. The z-score [10] was 0.123 (inactive), the z-score [11] was 0.0877 and the z-score [12] was -0.801 (inactive). The z-score [13] was -0.377 (inactive), the composite z-score [14] was -0.338 (inactive) and the z-score [15] was -0.649 (inactive). The z-score [16] was -0.878 (inactive), the z-score [17] was 0.352 (inactive) and the z-score [18] was -0.005 (inactive). The z-score [19] was 0.408 and the composite z-score [20] was -0.0541.

With `C=CCN(Cc1ccccc1)C(=O)C(c1cccs1)N(C(=O)/C=C\C(=O)O)c1ccc(CCOCCO)cc1` (stereo not given) the z-score [1] was 0.631, the z-score [2] was 0.007 and the z-score [3] was 0.97. For the same molecule, the z-score [4] was 1.82, the z-score [5] was 0.526 and the z-score [6] was 0.427. For the same molecule, the z-score [7] was 0.319 (inactive), the z-score [8] was 0.697 and the z-score [9] was -1.06. The z-score [10] was -0.52 (inactive), the z-score [11] was -0.552 and the z-score [12] was 0.25 (inactive). The z-score [13] was 0.222 (inactive), the composite z-score [14] was -1.54 (inactive) and the z-score [15] was 0.742 (inactive). For the same molecule, the z-score [16] was -1.18 (inactive), the z-score [17] was 0.368 (inactive) and the z-score [18] was 0.651 (inactive). The z-score [19] was 0.424 and the composite z-score [20] was -0.249.

With `Cc1ccc(S(=O)(=O)N2C[C@@H](C(=O)O)[C@H](Sc3ccccc3)C[C@H]2c2ccccc2)cc1` the z-score [1] was -1.21, the z-score [2] was -0.27 and the z-score [3] was -0.721. The z-score [4] was -0.279, the z-score [5] was -0.45 and the z-score [6] was -0.654. The z-score [7] was -0.883 (inactive), the z-score [8] was 0.588 and the z-score [9] was 0.319. The z-score [10] was 0.111 (inactive), the z-score [11] was -0.199 and the z-score [12] was -0.638 (inactive). The z-score [13] was -0.26 (inactive), the composite z-score [14] was -1.43 (inactive) and the z-score [15] was 0.409 (inactive). For the same molecule, the z-score [16] was -0.339 (inactive), the z-score [17] was -0.529 (inactive) and the z-score [18] was -1.55 (inactive). The z-score [19] was -0.911 and the composite z-score [20] was -0.303.

For `CC(C)CNC(=O)[C@@]1(Cc2ccccc2I)c2ccccc2C(=O)N(Cc2ccccc2C(F)(F)F)[C@H]1c1ccc(CO)cc1`, the z-score [1] was -0.942, the z-score [2] was -0.716 and the z-score [3] was -0.0693. It also gave a z-score [4] of -0.722, a z-score [5] of -0.548 and a z-score [6] of 0.081. The z-score [7] was 0.752 (inactive), the z-score [8] was -0.844 and the z-score [9] was -0.167. For the same molecule, the z-score [10] was -0.328 (inactive), the z-score [11] was -0.165 and the z-score [12] was 0.428 (inactive). The z-score [13] was -0.0663 (inactive), the composite z-score [14] was 0.366 (inactive) and the z-score [15] was -0.0528 (inactive). For the same molecule, the z-score [16] was 0.0567 (inactive), the z-score [17] was -0.188 (inactive) and the z-score [18] was 0.588 (inactive). The z-score [19] was -0.0359 and the composite z-score [20] was -0.271.

Work on `C#CCOc1ccc(C[C@@H](C(=O)OC)N(CC#C)[C@@H](/C=C/C2CC2)[C@H](O)Cc2ccccc2)cc1` yielded a z-score [1] of -1.05, a z-score [2] of -0.303 and a z-score [3] of -2.42. For the same molecule, the z-score [4] was -2.3, the z-score [5] was -2.19 and the z-score [6] was -1.15. The z-score [7] was -0.00867 (inactive), the z-score [8] was -0.79 and the z-score [9] was -0.524. For the same molecule, the z-score [10] was 0.313 (inactive), the z-score [11] was 0.288 and the z-score [12] was 1.03 (inactive). For the same molecule, the z-score [13] was 0.232 (inactive), the composite z-score [14] was 0.567 (inactive) and the z-score [15] was -0.271 (inactive). The z-score [16] was 1.45 (inactive), the z-score [17] was -0.741 (inactive) and the z-score [18] was -0.528 (inactive). The z-score [19] was 0.318 and the composite z-score [20] was 0.157.

Work on `O=C1C2C=CC(C(O)c3ccc(-c4ccccc4)s3)N(Nc3ccccc3)C2C(=O)N1c1ccccc1` (stereo not given) yielded a z-score [1] of -0.574, a z-score [2] of -1.35 and a z-score [3] of 0.128. It also gave a z-score [4] of -0.338, a z-score [5] of -1.45 and a z-score [6] of -1.75. For the same molecule, the z-score [7] was 0.0226 (inactive), the z-score [8] was 0.054 and the z-score [9] was -0.271. For the same molecule, the z-score [10] was 0.0364 (inactive), the z-score [11] was 0.809 and the z-score [12] was -2.18 (inactive). For the same molecule, the z-score [13] was -0.171 (inactive), the composite z-score [14] was 0.569 (inactive) and the z-score [15] was 0.282 (inactive). For the same molecule, the z-score [16] was 0.119 (inactive), the z-score [17] was -0.172 (inactive) and the z-score [18] was 0.7 (inactive). For the same molecule, the z-score [19] was 0.428 and the composite z-score [20] was 0.59.
